# Data published in paper PMC7862700, “An all-to-all approach to the identification of sequence-specific readers for epigenetic DNA modifications on cytosine”.
# Tests used:
# Assay in all cases: DAPPL (digital affinity profiling via proximity ligation, sequencing); 10 mM Tris-HCl pH 7.5, 50 mM NaCl, 1 mM DTT, 4% glycerol, room temperature, 30 min; GST-TFs on glutathione beads, 16-mer random dsDNA library, 0.1% formaldehyde crosslink after washing; high values mean tight binding
# Details in all cases: protein: recombinant; tags: N-terminal GST; dsDNA, one strand shown
# [1] = target: T1, GABPA (Homo sapiens, UniProt Q06546 1-454)
# T1 sequence: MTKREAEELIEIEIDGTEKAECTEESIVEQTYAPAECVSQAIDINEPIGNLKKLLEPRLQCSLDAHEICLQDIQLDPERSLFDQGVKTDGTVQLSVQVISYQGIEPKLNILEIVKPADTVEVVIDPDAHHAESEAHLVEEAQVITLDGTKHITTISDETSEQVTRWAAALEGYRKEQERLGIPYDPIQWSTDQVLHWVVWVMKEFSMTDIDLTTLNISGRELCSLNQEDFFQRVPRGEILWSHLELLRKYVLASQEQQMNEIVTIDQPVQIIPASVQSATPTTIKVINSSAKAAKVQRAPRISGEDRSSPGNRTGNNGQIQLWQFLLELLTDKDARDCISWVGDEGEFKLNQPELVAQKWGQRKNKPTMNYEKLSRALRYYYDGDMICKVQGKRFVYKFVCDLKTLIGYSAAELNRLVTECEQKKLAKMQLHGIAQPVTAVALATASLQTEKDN
# How it was run: (§1)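 GST fusions of human transcription factors were expressed in yeast and captured with glutathione beads. Once given DNA barcodes and pooled alongside a tag-only sample, they were incubated for 30 min at room temperature with 200 nmole of a random double-stranded 16-mer DNA library in Tris/NaCl/DTT/glycerol buffer, then washed, crosslinked (0.1% formaldehyde), proximity-ligated, PCR-amplified and sequenced on an Illumina NextSeq500. The binding signal of each hexamer is its read frequency for a factor divided by its frequency for the tag-only sample.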
# [2] = target: ELF1 (Homo sapiens, UniProt P32519 1-619)
# How it was run: as §1
# [3] = target: SPIB (Homo sapiens, UniProt Q01892 1-262)
# How it was run: as §1
# [4] = target: T2, ELK3 (Homo sapiens, UniProt P41970 1-407)
# T2 sequence: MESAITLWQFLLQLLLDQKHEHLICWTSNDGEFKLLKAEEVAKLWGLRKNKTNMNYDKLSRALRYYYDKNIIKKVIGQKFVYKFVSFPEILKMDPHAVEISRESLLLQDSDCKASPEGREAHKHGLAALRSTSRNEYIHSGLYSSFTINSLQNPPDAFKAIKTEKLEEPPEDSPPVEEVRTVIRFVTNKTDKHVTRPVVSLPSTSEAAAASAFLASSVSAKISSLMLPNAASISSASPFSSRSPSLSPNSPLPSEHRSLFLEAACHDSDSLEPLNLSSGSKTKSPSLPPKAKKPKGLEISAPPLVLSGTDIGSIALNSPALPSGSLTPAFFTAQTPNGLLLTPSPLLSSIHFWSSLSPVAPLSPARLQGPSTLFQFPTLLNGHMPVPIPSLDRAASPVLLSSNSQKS
# How it was run: as §1
# [5] = target: T3, FEV (Homo sapiens, UniProt Q99581 1-238)
# T3 sequence: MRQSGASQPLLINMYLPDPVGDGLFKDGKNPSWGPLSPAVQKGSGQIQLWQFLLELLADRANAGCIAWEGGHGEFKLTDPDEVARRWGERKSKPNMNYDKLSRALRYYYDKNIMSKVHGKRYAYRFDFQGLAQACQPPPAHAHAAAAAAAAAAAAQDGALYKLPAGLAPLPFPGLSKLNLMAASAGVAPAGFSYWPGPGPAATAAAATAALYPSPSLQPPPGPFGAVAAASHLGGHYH
# How it was run: as §1
# [6] = target: ETV5 (Homo sapiens, UniProt P41161 1-510)
# How it was run: as §1
# [7] = target: ELF4 (Homo sapiens, UniProt Q99607 1-663)
# How it was run: as §1
# [8] = target: T4, ELK4 (Homo sapiens, UniProt P28324-2 1-405)
# T4 sequence: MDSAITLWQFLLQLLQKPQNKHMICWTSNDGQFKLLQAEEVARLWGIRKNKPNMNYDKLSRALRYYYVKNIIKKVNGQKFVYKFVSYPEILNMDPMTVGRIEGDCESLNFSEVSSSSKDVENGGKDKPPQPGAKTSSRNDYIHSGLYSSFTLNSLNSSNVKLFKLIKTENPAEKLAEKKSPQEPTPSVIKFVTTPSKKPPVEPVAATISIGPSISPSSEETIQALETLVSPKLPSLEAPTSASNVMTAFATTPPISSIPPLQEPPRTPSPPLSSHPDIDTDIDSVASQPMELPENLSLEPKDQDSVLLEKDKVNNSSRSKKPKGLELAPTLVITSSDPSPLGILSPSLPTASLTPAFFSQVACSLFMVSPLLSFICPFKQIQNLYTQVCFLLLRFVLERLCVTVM
# How it was run: as §1
# [9] = target: T5, ELF3 (Homo sapiens, UniProt P78545 1-371)
# T5 sequence: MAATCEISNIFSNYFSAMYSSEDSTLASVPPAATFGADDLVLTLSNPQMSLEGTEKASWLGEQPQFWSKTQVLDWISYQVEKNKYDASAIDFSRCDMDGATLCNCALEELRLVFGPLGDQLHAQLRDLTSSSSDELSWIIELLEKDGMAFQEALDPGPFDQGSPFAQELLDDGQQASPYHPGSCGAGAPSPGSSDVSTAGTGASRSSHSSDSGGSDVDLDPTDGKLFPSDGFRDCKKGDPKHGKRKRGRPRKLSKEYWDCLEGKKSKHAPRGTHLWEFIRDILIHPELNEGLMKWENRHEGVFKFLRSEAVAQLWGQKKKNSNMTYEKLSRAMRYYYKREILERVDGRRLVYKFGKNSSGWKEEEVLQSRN
# How it was run: as §1
# [10] = target: ETV1 (Homo sapiens, UniProt P50549 1-477)
# How it was run: as §1
# [11] = target: T6, ETV3L (Homo sapiens, UniProt Q6ZN32 1-361)
# T6 sequence: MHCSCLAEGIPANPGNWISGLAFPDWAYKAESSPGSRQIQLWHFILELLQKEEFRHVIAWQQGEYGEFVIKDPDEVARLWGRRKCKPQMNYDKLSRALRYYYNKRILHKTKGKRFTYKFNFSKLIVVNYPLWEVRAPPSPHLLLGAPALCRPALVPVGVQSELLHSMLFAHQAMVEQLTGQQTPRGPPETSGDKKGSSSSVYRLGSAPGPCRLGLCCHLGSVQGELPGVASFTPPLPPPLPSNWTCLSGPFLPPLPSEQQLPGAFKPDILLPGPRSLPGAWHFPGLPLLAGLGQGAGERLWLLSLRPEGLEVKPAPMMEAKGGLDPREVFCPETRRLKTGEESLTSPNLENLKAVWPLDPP
# How it was run: as §1
# [12] = target: T7, ETS2 (Homo sapiens, UniProt P15036 1-469)
# T7 sequence: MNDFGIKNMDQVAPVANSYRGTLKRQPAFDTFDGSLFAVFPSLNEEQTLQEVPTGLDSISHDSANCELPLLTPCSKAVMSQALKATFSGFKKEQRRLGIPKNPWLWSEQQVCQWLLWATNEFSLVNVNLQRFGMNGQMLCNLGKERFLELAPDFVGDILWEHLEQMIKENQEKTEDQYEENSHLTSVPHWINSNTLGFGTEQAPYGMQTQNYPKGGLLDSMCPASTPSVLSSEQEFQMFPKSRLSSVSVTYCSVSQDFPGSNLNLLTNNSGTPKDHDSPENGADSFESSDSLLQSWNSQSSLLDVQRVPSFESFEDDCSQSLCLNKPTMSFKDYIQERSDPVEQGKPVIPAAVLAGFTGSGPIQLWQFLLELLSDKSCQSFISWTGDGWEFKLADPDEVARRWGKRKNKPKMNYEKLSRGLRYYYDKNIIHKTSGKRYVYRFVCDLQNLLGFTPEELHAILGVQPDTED
# How it was run: as §1
# [13] = target: T8, ETV7 (Homo sapiens, UniProt Q9Y603 1-341)
# T8 sequence: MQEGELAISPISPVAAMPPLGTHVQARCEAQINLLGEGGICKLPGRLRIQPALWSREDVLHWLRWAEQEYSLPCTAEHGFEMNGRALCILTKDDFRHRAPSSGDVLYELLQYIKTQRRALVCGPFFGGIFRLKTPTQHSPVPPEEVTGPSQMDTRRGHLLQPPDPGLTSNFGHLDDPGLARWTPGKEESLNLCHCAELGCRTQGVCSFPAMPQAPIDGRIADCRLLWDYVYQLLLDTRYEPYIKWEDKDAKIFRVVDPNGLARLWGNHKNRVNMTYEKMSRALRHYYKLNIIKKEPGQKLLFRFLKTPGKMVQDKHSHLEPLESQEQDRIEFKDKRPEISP
# How it was run: as §1
# [14] = target: T9, ETV3 (Homo sapiens, UniProt P41162-2 1-143)
# T9 sequence: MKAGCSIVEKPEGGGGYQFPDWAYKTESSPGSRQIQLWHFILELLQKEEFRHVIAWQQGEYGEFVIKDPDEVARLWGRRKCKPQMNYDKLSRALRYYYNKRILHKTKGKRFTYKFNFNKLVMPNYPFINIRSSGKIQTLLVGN
# How it was run: as §1
# [15] = target: ETV6 (Homo sapiens, UniProt P41212 1-452)
# How it was run: as §1
# Chain of ELF4 (Q99607 whole entry): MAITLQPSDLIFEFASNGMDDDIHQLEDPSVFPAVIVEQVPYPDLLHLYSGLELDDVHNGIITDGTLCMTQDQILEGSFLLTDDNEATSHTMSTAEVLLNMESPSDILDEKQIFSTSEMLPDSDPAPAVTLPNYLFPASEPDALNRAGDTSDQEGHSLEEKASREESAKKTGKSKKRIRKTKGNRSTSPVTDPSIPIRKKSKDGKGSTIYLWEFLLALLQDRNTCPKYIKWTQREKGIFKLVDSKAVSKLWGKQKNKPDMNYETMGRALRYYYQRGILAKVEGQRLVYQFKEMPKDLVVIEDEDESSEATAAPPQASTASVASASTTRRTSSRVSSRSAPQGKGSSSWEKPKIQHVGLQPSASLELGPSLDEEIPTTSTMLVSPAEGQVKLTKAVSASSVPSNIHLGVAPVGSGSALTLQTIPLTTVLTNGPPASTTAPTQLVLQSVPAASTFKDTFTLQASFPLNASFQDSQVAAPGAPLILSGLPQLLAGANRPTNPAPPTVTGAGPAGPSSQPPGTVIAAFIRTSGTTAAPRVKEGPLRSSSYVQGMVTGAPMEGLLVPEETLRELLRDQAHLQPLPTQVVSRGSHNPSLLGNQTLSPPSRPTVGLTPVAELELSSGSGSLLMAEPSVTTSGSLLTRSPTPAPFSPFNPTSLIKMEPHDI
# Chain of ELF1 (P32519 whole entry): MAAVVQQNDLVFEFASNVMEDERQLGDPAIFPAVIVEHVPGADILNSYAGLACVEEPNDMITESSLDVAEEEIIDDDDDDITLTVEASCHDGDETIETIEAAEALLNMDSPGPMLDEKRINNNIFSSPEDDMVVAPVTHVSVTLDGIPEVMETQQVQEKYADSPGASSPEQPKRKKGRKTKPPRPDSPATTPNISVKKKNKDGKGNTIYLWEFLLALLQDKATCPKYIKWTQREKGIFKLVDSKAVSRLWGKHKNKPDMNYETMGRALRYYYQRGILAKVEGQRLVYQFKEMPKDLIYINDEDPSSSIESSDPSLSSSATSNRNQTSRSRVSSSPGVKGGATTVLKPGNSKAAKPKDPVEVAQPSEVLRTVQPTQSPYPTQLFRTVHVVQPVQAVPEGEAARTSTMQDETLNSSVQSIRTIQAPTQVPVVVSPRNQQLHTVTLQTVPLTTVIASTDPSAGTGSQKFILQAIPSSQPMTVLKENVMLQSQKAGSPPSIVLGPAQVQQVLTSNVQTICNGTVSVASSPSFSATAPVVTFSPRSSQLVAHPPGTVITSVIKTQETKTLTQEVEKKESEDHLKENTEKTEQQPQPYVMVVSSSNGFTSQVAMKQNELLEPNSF
# Chain of ETV6 (P41212 whole entry): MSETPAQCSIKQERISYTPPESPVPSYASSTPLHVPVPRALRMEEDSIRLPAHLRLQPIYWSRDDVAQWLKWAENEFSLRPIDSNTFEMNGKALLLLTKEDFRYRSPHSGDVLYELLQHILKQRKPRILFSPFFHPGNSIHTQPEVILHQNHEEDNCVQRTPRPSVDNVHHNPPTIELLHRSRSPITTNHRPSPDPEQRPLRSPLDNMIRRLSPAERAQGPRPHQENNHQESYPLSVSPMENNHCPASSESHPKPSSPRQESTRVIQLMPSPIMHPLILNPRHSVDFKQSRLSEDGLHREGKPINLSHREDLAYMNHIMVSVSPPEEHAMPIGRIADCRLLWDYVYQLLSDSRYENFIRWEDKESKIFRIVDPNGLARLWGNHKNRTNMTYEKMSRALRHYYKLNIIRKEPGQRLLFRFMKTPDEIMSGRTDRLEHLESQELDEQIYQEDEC
# Chain of ETV5 (P41161 whole entry): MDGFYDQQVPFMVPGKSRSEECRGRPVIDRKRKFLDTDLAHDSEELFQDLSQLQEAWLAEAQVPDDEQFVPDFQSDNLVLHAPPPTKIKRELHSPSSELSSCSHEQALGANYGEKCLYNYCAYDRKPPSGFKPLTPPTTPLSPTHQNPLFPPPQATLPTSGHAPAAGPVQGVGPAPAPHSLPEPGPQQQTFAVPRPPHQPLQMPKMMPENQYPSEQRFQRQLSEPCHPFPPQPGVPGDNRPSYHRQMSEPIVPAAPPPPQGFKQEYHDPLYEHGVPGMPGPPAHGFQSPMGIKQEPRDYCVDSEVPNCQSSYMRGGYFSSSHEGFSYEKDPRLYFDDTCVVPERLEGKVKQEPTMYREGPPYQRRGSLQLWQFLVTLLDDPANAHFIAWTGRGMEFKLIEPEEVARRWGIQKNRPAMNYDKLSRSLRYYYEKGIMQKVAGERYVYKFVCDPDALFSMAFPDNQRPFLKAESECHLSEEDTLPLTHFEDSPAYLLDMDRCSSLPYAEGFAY
# Chain of ETV1 (P50549 whole entry): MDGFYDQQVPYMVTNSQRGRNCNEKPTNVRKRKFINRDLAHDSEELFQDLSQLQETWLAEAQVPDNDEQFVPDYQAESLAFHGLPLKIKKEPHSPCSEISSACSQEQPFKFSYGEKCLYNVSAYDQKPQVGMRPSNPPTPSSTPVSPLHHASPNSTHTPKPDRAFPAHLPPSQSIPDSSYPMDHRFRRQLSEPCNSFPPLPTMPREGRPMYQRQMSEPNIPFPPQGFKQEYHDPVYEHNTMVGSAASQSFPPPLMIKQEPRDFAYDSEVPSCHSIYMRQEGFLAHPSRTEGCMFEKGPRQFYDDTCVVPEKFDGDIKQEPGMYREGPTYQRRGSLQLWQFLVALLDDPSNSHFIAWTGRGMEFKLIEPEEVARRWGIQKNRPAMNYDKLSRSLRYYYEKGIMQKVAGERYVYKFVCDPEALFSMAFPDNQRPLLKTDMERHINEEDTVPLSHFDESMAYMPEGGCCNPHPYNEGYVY
# Chain of SPIB (Q01892 whole entry): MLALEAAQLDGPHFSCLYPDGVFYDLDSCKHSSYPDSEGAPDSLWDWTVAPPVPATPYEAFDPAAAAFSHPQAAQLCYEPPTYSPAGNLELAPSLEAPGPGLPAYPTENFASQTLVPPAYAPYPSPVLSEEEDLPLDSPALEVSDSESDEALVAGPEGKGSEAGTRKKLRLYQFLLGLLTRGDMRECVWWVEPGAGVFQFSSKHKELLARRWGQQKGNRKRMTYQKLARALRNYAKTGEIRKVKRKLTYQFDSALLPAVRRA
sequence,measurement,setting,value
CGCGTT,binding signal,[1],"1.01 fold enrichment (6-mer frequency, TF over GST control)"
same,binding signal,[2],"1.12 fold enrichment (6-mer frequency, TF over GST control)"
same,binding signal,[3],"1.05 fold enrichment (6-mer frequency, TF over GST control)"
same,binding signal,[4],"1.06 fold enrichment (6-mer frequency, TF over GST control)"
same,binding signal,[5],"1.09 fold enrichment (6-mer frequency, TF over GST control)"
same,binding signal,[6],"1.02 fold enrichment (6-mer frequency, TF over GST control)"
same,binding signal,[7],"1.1 fold enrichment (6-mer frequency, TF over GST control)"
same,binding signal,[8],"1.09 fold enrichment (6-mer frequency, TF over GST control)"
same,binding signal,[9],"1.05 fold enrichment (6-mer frequency, TF over GST control)"
same,binding signal,[10],"1.06 fold enrichment (6-mer frequency, TF over GST control)"
same,binding signal,[11],"1.15 fold enrichment (6-mer frequency, TF over GST control)"
same,binding signal,[12],"1.13 fold enrichment (6-mer frequency, TF over GST control)"
same,binding signal,[13],"1.02 fold enrichment (6-mer frequency, TF over GST control)"
same,binding signal,[14],"1.03 fold enrichment (6-mer frequency, TF over GST control)"
same,binding signal,[15],"1.06 fold enrichment (6-mer frequency, TF over GST control)"
